These results are taken from PubChem BioAssay AID2551 (National Center for Advancing Translational Sciences (NCATS), 2010).

In all, about 310,000 compounds went through this assay and about 17,000 (5.5%) were called active. About 11% were inconclusive and are not listed. The call rests on the fitted dose curve; in most records, active means well fitted inhibition curve with a large enough effect; inconclusive means small, poorly fitted or top-dose-only effect, or effect the other way; inactive means no such curve, though single readings can be large or run the other way. The sample as a whole holds a higher share of actives than the screen did.
On the % scale 0 is the no-effect control and ±100 the full control effect; potency means the concentration at half of the fitted maximal effect.

Sequence of Nuclear receptor ROR-gamma (Mus musculus) (P51450 whole entry, looked up, the tested form may be a part): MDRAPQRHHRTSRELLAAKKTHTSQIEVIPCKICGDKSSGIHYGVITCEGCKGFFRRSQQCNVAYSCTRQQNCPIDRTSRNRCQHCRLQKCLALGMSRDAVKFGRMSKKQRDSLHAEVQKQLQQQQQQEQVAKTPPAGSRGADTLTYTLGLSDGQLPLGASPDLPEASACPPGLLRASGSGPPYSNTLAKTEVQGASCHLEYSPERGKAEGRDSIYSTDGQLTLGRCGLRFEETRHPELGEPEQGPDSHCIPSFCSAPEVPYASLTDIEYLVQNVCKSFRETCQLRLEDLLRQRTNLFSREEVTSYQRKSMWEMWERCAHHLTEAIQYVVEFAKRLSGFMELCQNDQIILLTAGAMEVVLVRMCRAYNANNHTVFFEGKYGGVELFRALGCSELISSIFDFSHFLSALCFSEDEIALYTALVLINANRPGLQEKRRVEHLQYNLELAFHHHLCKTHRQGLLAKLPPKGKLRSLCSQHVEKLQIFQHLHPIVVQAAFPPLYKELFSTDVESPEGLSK

The experiment addresses Nuclear receptor ROR-gamma (Mus musculus) (UniProt P51450). The experiment can be described thus: qHTS for inhibitors of ROR gamma transcriptional activity. Further: nearly all actives have a fitted effect of over 60% in size. Conditions: Drosophila S2 Gal4-RORgamma UAS-luciferase reporter, 20 h; series mostly up to 53.6 µM; activity change, negative = inhibition: at the top concentration. The method in brief:
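Drosophila Schneider cells stably carrying a metallothionein-driven Gal4 DBD–ROR gamma fusion and a UAS-Photinus luciferase reporter were exposed to compound for 1 hr, then induced with copper sulfate (700 uM final) for 20 hr at ambient temperature before luminescence reading.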
In general terms: Quantitative high-throughput screening tests each substance at several concentrations.
For the molecule `CCCCCC(O)(CCN1CCCCC1)c1ccccc1` (configuration not stated), the “activity change, negative = inhibition” value was -2.33% (inactive).

With `Cc1cc(NC(=O)CCC(=O)N(CC(=O)NC2CCCC2)c2ccc(F)cc2)no1`, the “activity change, negative = inhibition” value was -6.99% (inactive).

As to `CC1CCCN(CCCNC(=O)CN2C(=O)COc3ccc(S(=O)(=O)N4CCOCC4)cc32)C1` (configuration not stated), the “activity change, negative = inhibition” value is -12.2% (inactive).

As to `CC(C(=O)c1ccc(-c2ccccc2)cc1)[n+]1cccc(Br)c1` (configuration not stated), the “activity change, negative = inhibition” value is 44.4% (inactive).

Regarding `Cc1cccc(N2C(=O)c3ccc(C(=O)Nc4cccc(C(=O)O)c4)cc3C2=O)c1`, the “activity change, negative = inhibition” value was 1.44% (inactive).

For `Oc1cccc(/C=N/Nc2ccc(Cl)nn2)c1O`, the Potency was 1.41 µM (active).

In the case of `COc1cccc(NC(=O)NCCN2CCCCC2)c1`, the “activity change, negative = inhibition” value is -0.679% (inactive).

Turning to `CCn1c(C)cc(=O)cc1-c1ccc(Cl)cc1`, the “activity change, negative = inhibition” value is 0.704% (inactive).

Turning to `CNc1nc(-c2ccccc2OC)nc2ccccc12`, the “activity change, negative = inhibition” value was -40.8% (inactive).

As for `COC(=O)c1ccc2c(=O)n(CC3CCCO3)c(=S)[nH]c2c1` (configuration not stated), the Potency is 2.82 µM (active).

On to `CCOc1ccccc1NS(=O)(=O)c1cc2c3c(c1)C(C)C(=O)N3CCC2` (configuration not stated), for which the “activity change, negative = inhibition” value is 8.24% (inactive).

With `O=C(N/N=C/c1ccc(Br)o1)c1cncc(Br)c1`, the Potency is 5.62 µM (active).

As for `COc1ccccc1CN1CCNC(=O)C1CC(=O)N(C)CC1CCOCC1` (configuration not stated), the “activity change, negative = inhibition” value was -8.85% (inactive).

`O=C(N/N=C/c1cccc2cccnc12)[C@H]1C[C@@H]1c1ccccc1`: the Potency was 3.55 µM (active).

In the case of `CCc1ccc(OCC2c3cc(OC)c(OC)cc3CCN2C(C)=O)cc1` (configuration not stated), the “activity change, negative = inhibition” value is -7.5% (inactive).

In the case of `COc1ccccc1CNC(=O)c1ccc(N(C)S(=O)(=O)c2ccc(C)cc2)cc1`, the “activity change, negative = inhibition” value is 2.62% (inactive).

On to `O=C(CN1CCN(c2cccc(Cl)c2)CC1)Nc1ccc(S(=O)(=O)N2CCOCC2)cc1`, for which the “activity change, negative = inhibition” value is 14.7% (inactive).

On to `COc1ccc(C(=O)NC(=S)N2CCNC(=O)C2CC(=O)OC(C)C)cc1` (configuration not stated), for which the Potency was 4.47 µM (active).

For the molecule `COc1ccc(CCN2C(=O)C(C)=C(C)C2=O)cc1OC`, the “activity change, negative = inhibition” value is 28.7% (inactive).

As to `COc1ccc(C2CC(c3ccc([N+](=O)[O-])cc3)=NN2C(C)=O)cc1` (configuration not stated), the “activity change, negative = inhibition” value is 21.7% (inactive).

As for `C/C=C/C(=O)OCc1csc(CC(=O)Nc2ccccc2C)n1`, the “activity change, negative = inhibition” value was -16.8% (inactive).

Regarding `O=c1c2ccccc2[nH]c(=S)n1CCN1CCC(=C(c2ccc(F)cc2)c2ccc(F)cc2)CC1`, the Potency is 11.2 µM (active).

`CCn1c(NCCc2ccc(OC)c(OC)c2)nc2c1c(=O)n(C)c(=O)n2C`: the “activity change, negative = inhibition” value was 15% (inactive).

With `COc1ccc(S(=O)(=O)NCCc2cc3ccc(C)c(C)c3[nH]c2=O)cc1`, the “activity change, negative = inhibition” value was 9.72% (inactive).

As to `O=C(OCc1ccc(Br)cc1)c1cccc(-c2nnc(-c3ccccc3)o2)c1`, the “activity change, negative = inhibition” value was -1.79% (inactive).

Regarding `Cc1ccc(OCC(=O)NC(C)c2ccccc2)cc1C` (configuration not stated), the “activity change, negative = inhibition” value was 27% (inactive).

In the case of `C=C(Br)Cn1c(CCCC)nc2ccccc21`, the Potency was 15.8 µM (active).

In the case of `c1csc(-c2nc(-c3ccncc3)no2)c1`, the “activity change, negative = inhibition” value was -25.3% (inactive).

Take `Cc1ccccc1NC(=O)CSc1ccc2nnc(-c3ccccn3)n2n1`: the “activity change, negative = inhibition” value is -29.6% (inactive).

As to `COC(=O)C1(C)CC1(c1ccccc1)c1ccccc1` (configuration not stated), the “activity change, negative = inhibition” value was 28% (inactive).

As for `CC(C)C(C)NC(=O)COc1nc2ccccc2nc1N(C)C1CCCCC1` (configuration not stated), the “activity change, negative = inhibition” value is 27.3% (inactive).

As to `O=C(CC1C(=O)NCCN1C(=O)c1ccc([N+](=O)[O-])cc1)Nc1cccc(Cl)c1` (configuration not stated), the “activity change, negative = inhibition” value was -1.47% (inactive).

With `C=CCNC(=S)NNC(=O)c1ccc(Br)o1`, the Potency is 2 µM (active).

Take `CC(C)CNC(=O)C(=O)NCC(c1ccc2c(c1)OCO2)N1CCOCC1` (configuration not stated): the “activity change, negative = inhibition” value is -9.72% (inactive).

Regarding `S=c1[nH]nc(CSCc2ccc(Cl)cc2Cl)n1-c1ccccc1`, the Potency is 1.26 µM (active).

As for `CCCCNC(=O)c1c[nH]c2ccc(S(=O)(=O)Nc3ccc(OCC)cc3)cc2c1=O`, the Potency is 7.94 µM (active).

For the molecule `COc1cc(SC)ccc1C(=O)N(Cc1ccccc1)c1ccccc1`, the “activity change, negative = inhibition” value is 0.287% (inactive).

As to `COCc1ccc(CN2CCC(Oc3ccc(C(=O)NCc4ccccn4)cc3)CC2)o1`, the “activity change, negative = inhibition” value was -7.56% (inactive).

Take `Cc1ccc2c(c1)c1ncn(Cc3ccc(F)cc3)c(=O)c1n2C`: the “activity change, negative = inhibition” value was -40.6% (inactive).

`CCC1CCCCN1C(=S)Nc1ccc(S(=O)(=O)Nc2ncccn2)cc1` (configuration not stated): the “activity change, negative = inhibition” value was -0.779% (inactive).

Turning to `COC(=O)c1ccc(CNC(=O)c2ccc3oc(C(C)C)nc3c2)cc1`, the “activity change, negative = inhibition” value is -3.51% (inactive).

For the molecule `OC(c1nc2ccc(F)cc2[nH]1)C(O)c1nc2ccc(F)cc2[nH]1` (configuration not stated), the “activity change, negative = inhibition” value is -2.57% (inactive).

`COC(=O)CN1C(=O)[C@H]2[C@@H](C3CC3)N3C(=O)CN(Cc4ccc(-c5ccccc5)cc4)C(=O)[C@@]3(Cc3ccccc3)[C@H]2C1=O`: the “activity change, negative = inhibition” value is 16.4% (inactive).

`COc1cccc2sc(N(CCCN(C)C)C(=O)CCS(=O)(=O)c3ccccc3)nc12`: the Potency is 11.2 µM (active).

Regarding `CCn1cc(CN2CCN(CC(C)(C)C)C(CCO)C2)c2ccccc21` (configuration not stated), the “activity change, negative = inhibition” value was -8% (inactive).

On to `CSc1nc(C)cc(SC(C(C)=O)C(=O)Nc2ccccc2)n1` (configuration not stated), for which the Potency was 8.91 µM (active).

Turning to `CCOc1cc2[nH]c(=S)n(CCCN3CCCC3=O)c(=O)c2cc1OCC`, the “activity change, negative = inhibition” value was -1.37% (inactive).

With `Nc1nc(Nc2ccccc2F)nc(NC2CCCCC2)c1[N+](=O)[O-]`, the “activity change, negative = inhibition” value was 16.6% (inactive).

On to `CCOC(=O)C1CCN(Cc2nnc(-c3cccc(Br)c3)o2)CC1`, for which the “activity change, negative = inhibition” value was -2.39% (inactive).

For the molecule `CCn1nc(C)c(CNC(=O)C2CCC(=O)N(Cc3cccc(F)c3)C2)c1C` (configuration not stated), the “activity change, negative = inhibition” value was 2.01% (inactive).

As for `CSCC[C@H](NC(=O)N1CCn2c1nc1ccccc12)C(=O)NCc1ccc2c(c1)OCO2`, the “activity change, negative = inhibition” value is 3.15% (inactive).

Turning to `O=C(CSc1n[nH]c(=O)n1-c1ccccc1)Nc1ccccc1C(F)(F)F`, the “activity change, negative = inhibition” value was -8.7% (inactive).
